Hit rate of the full screen: of about 23,000 compounds, about 30 (0.1%) showed an effect of 50% or more. The list comes from a sample in which strong results are over-represented; it also holds similar structures and randomly drawn compounds. Measured potencies and affinities stand elsewhere.
Test system: Pseudomonas aeruginosa
Conditions: Concentration 300 ug.mL-1; ASSAY_TEST Inhibition of Bacterial Growth; detection method Absorption (OD600); MEDIA CAMHB; plate type 384well; NBS; CORNING #3640; time 18 hr

SMILES | Inhibition
CCc1ccc(C2CNCCO2)cc1 (stereo unspecified) | 46.05%

Reference: ChEMBL document CHEMBL4513160, “CO-ADD screening of MMV (CH) - Small Polar Library”
